Results on 37 compounds are retold here after the supplement of paper PMC12494721.

Counter-ions that a name gives are not always drawn. Values without a mark were called inactive.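 The calls were made as follows: for the amine columns active = adjusted P below 0.05 in both replicates with a change the same way and a mean fold change under 0.8 or over 1.25; inactive = the rest.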

The first test has as its system Klebsiella aerogenes DSM 30053. Kind of test: fold change of Putrescine concentration vs plate DMSO controls (fold change (ratio)); higher = more amine produced, active = hit call of the paper (significant change in both replicates, either direction). To be noted: 20 µM; incubation time: 27 h, anaerobic, 37 °C. Summed up: (§1)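 Amines were quantified by LC–triple-quadrupole MS in dynamic MRM mode against external calibration curves, with drift correction within each batch. The samples were whole anaerobic mGAM cultures of four gut bacterial strains, grown for 27 h at 37 °C in 80 µL wells and extracted with cold acetonitrile/methanol with 0.1% formic acid, then centrifuged. Values are reported as fold change over DMSO controls on the same plate. The mean of 2 biological replicates is given.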
Take `CCCC(C)(COC(N)=O)COC(=O)NC(C)C` (centres undefined) [Carisoprodol]: the “fold change of Putrescine concentration” value was 1.
In the case of `CCC1(c2cccc(O)c2)CCCCN(C)C1` (centres undefined) [Meptazinol hydrochloride], the “fold change of Putrescine concentration” value was 1.
For `CC(C)(C)NCC(O)c1ccccc1Cl` (centres undefined) [Tulobuterol hydrochloride], the “fold change of Putrescine concentration” value is 1.01.
As for `C[C@]12CCC(=O)C(O)=C1CC[C@@H]1[C@@H]2CC[C@]2(C)C(=O)CC[C@@H]12` [Formestane], the “fold change of Putrescine concentration” value is 1.01.
`C=C(C)[C@@H]1[C@H]2OC(=O)[C@@H]1[C@]1(O)C[C@H]3O[C@]34C(=O)O[C@H]2[C@]14C` [Picrotoxinin]: the “fold change of Putrescine concentration” value is 0.932.
Consider `CCOc1cc(Oc2ccc(C(F)(F)F)cc2Cl)ccc1[N+](=O)[O-]`, for which the “fold change of Putrescine concentration” value was 0.943.
As to `O=C(O)C(F)(F)C(F)(F)C(F)(F)C(F)(F)C(F)(F)C(F)(F)C(F)(F)C(F)(F)C(F)(F)F` [PFDeA (Perfluorodecanoic acid)], the “fold change of Putrescine concentration” value is 0.996.
With `CC[C@@H](CO)NC(=O)[C@@H]1C=C2c3cccc4[nH]cc(c34)C[C@H]2N(C)C1` [Methylergometrine maleate], the “fold change of Putrescine concentration” value was 1.01.
As for `O=C(O)C(F)(F)C(F)(F)C(F)(F)C(F)(F)C(F)(F)C(F)(F)C(F)(F)F` [PFOA (Perfluorooctanoic acid)], the “fold change of Putrescine concentration” value is 1.
As to `COc1ccc2c(c1)[C@]13CCCC[C@@H]1[C@H](C2)N(C)CC3` [Dextromethorphan hydrobromide monohydrate], the “fold change of Putrescine concentration” value was 0.999.
Still for that read-out and setting: to `CCOP(=S)(OCC)Oc1cc(C)nc(C(C)C)n1` belongs 1; to `CC(=O)NC1CCSC1=O` (centres undefined) [Citiolone], 0.93; to `CCCCN(CCCC)N=O` [DBNA (N-nitrosodibutylamine)], 1.02.
The same measure, in the same setting: in the case of `CC[C@H](C)[C@H]1O[C@]2(C=C[C@@H]1C)C[C@@H]1C[C@@H](C/C=C(\C)[C@@H](O[C@H]3C[C@H](OC)[C@@H](O[C@H]4C[C@H](OC)[C@@H](O)[C@H](C)O4)[C@H](C)O3)[C@@H](C)/C=C/C=C3\CO[C@@H]4[C@H](O)C(C)=C[C@@H](C(=O)O1)[C@]34O)O2.CO[C@H]1C[C@H](O[C@H]2[C@H](C)O[C@@H](O[C@@H]3/C(C)=C/C[C@@H]4C[C@@H](C[C@]5(C=C[C@H](C)[C@@H](C(C)C)O5)O4)OC(=O)[C@@H]4C=C(C)[C@@H](O)[C@H]5OC/C(=C\C=C\[C@@H]3C)[C@]54O)C[C@@H]2OC)O[C@@H](C)[C@@H]1O` it was 0.99; in that of `C=CCC1(CC(C)C)C(=O)NC(=O)NC1=O` [Butalbital], 1.01; in that of `NCC(CC(=O)O)c1ccc(Cl)cc1` (centres undefined) [Baclofen], 0.988.
Consider `N#Cc1cc(Br)c(O)c(Br)c1`, for which the “fold change of Putrescine concentration” value is 0.978.
On to `N#CC(CCc1ccc(Cl)cc1)(Cn1cncn1)c1ccccc1` (centres undefined), for which the “fold change of Putrescine concentration” value was 0.482.
On to `CN(C)C(=O)Oc1ccc[n+](C)c1` [Pyridostigmine iodide], for which the “fold change of Putrescine concentration” value is 0.98.
Same read-out and setting: to `CC(C)C[C@H](CN)CC(=O)O` [Pregabalin] belongs 1; to `Clc1ccc(C(OCCN2CCCCC2)c2ccccc2)cc1` (centres undefined) [Cloperastine hydrochloride], 0.988.
Turning to `O=[N+]([O-])c1ccc2ccc3cccc4ccc1c2c34` [1-Nitropyrene], the “fold change of Putrescine concentration” value was 1.
Consider `COCC(=O)N(c1c(C)cccc1C)C(C)C(=O)OC` (centres undefined), for which the “fold change of Putrescine concentration” value is 1.
Take `CCCN1C[C@H](CSC)C[C@@H]2c3cccc4[nH]cc(c34)C[C@H]21` [Pergolide mesylate]: the “fold change of Putrescine concentration” value was 0.993.
With `COc1cc(OC)nc(NC(=O)NS(=O)(=O)c2ncccc2C(=O)N(C)C)n1`, the “fold change of Putrescine concentration” value was 1.03.
On to `CNC(C)(C)Cc1ccccc1` [Mephentermine hemisulfate], for which the “fold change of Putrescine concentration” value is 0.952.
As for `CC1(C)C(C=C(Cl)Cl)C1C(=O)OC(C#N)c1ccc(F)c(Oc2ccccc2)c1` (mixture of isomers), the “fold change of Putrescine concentration” value was 1.03.
The same measure, in the same setting: in the case of `CCC1(CC)C(=O)C=CNC1=O` [Pyrithyldione] it was 1.03.
Same read-out and setting: to `COP(=S)(OC)Oc1nc(Cl)c(Cl)cc1Cl` belongs 1.02; to `Nc1nc(N)nc(NC2CC2)n1` [Cyromazine], 1.03; to `ClC1C(Cl)C(Cl)C(Cl)C(Cl)C1Cl` (centres undefined), 1.
As to `CCCN(CCC)C(=O)SCc1ccccc1`, the “fold change of Putrescine concentration” value is 1.01.
`Cc1ccccc1[N+](=O)[O-]` [2-Nitrotoluene]: the “fold change of Putrescine concentration” value is 1.01.
Take `c1cc2ccc3cccc4ccc(c1)c2c34` [Pyrene]: the “fold change of Putrescine concentration” value was 1.05.
Regarding `COc1cccc(C2(O)CCCCC2CN(C)C)c1` (centres undefined) [Tramadol hydrochloride], the “fold change of Putrescine concentration” value is 1.02.
Regarding `NC(=O)CN1CC(O)CC1=O` (centres undefined) [Oxiracetam], the “fold change of Putrescine concentration” value was 0.865.
As for `O=C(NC(=O)c1c(F)cccc1F)Nc1ccc(Cl)cc1`, the “fold change of Putrescine concentration” value is 1.05.

The test system of a further test is Escherichia coli IAI1. Kind of test: fold change of Cadaverine concentration vs plate DMSO controls (fold change (ratio)); higher = more amine produced, active = hit call of the paper (significant change in both replicates, either direction). To be noted: 20 µM; incubation time: 27 h, anaerobic, 37 °C. Summed up: as §1
Consider `CCCC(C)(COC(N)=O)COC(=O)NC(C)C` (centres undefined) [Carisoprodol], for which the “fold change of Cadaverine concentration” value is 1.02.
On to `CCC1(c2cccc(O)c2)CCCCN(C)C1` (centres undefined) [Meptazinol hydrochloride], for which the “fold change of Cadaverine concentration” value is 1.01.
Same read-out and setting: in the case of `CC(C)(C)NCC(O)c1ccccc1Cl` (centres undefined) [Tulobuterol hydrochloride] it was 0.968.
For `C[C@]12CCC(=O)C(O)=C1CC[C@@H]1[C@@H]2CC[C@]2(C)C(=O)CC[C@@H]12` [Formestane], the “fold change of Cadaverine concentration” value is 1.01.
Consider `C=C(C)[C@@H]1[C@H]2OC(=O)[C@@H]1[C@]1(O)C[C@H]3O[C@]34C(=O)O[C@H]2[C@]14C` [Picrotoxinin], for which the “fold change of Cadaverine concentration” value is 0.998.
Regarding `CCOc1cc(Oc2ccc(C(F)(F)F)cc2Cl)ccc1[N+](=O)[O-]`, the “fold change of Cadaverine concentration” value is 0.933.
`O=C(O)C(F)(F)C(F)(F)C(F)(F)C(F)(F)C(F)(F)C(F)(F)C(F)(F)C(F)(F)C(F)(F)F` [PFDeA (Perfluorodecanoic acid)]: the “fold change of Cadaverine concentration” value is 1.01.
On to `CC[C@@H](CO)NC(=O)[C@@H]1C=C2c3cccc4[nH]cc(c34)C[C@H]2N(C)C1` [Methylergometrine maleate], for which the “fold change of Cadaverine concentration” value is 0.996.
`O=C(O)C(F)(F)C(F)(F)C(F)(F)C(F)(F)C(F)(F)C(F)(F)C(F)(F)F` [PFOA (Perfluorooctanoic acid)]: the “fold change of Cadaverine concentration” value was 1.02.
Take `COc1ccc2c(c1)[C@]13CCCC[C@@H]1[C@H](C2)N(C)CC3` [Dextromethorphan hydrobromide monohydrate]: the “fold change of Cadaverine concentration” value was 1.01.
In the case of `CCOP(=S)(OCC)Oc1cc(C)nc(C(C)C)n1`, the “fold change of Cadaverine concentration” value was 1.01.
On to `CC(=O)NC1CCSC1=O` (centres undefined) [Citiolone], for which the “fold change of Cadaverine concentration” value was 0.99.
As to `CCCCN(CCCC)N=O` [DBNA (N-nitrosodibutylamine)], the “fold change of Cadaverine concentration” value was 1.05.
Consider `CC[C@H](C)[C@H]1O[C@]2(C=C[C@@H]1C)C[C@@H]1C[C@@H](C/C=C(\C)[C@@H](O[C@H]3C[C@H](OC)[C@@H](O[C@H]4C[C@H](OC)[C@@H](O)[C@H](C)O4)[C@H](C)O3)[C@@H](C)/C=C/C=C3\CO[C@@H]4[C@H](O)C(C)=C[C@@H](C(=O)O1)[C@]34O)O2.CO[C@H]1C[C@H](O[C@H]2[C@H](C)O[C@@H](O[C@@H]3/C(C)=C/C[C@@H]4C[C@@H](C[C@]5(C=C[C@H](C)[C@@H](C(C)C)O5)O4)OC(=O)[C@@H]4C=C(C)[C@@H](O)[C@H]5OC/C(=C\C=C\[C@@H]3C)[C@]54O)C[C@@H]2OC)O[C@@H](C)[C@@H]1O`, for which the “fold change of Cadaverine concentration” value is 0.968.
Same read-out and setting: to `C=CCC1(CC(C)C)C(=O)NC(=O)NC1=O` [Butalbital] belongs 1.02; to `NCC(CC(=O)O)c1ccc(Cl)cc1` (centres undefined) [Baclofen], 1.
Turning to `N#Cc1cc(Br)c(O)c(Br)c1`, the “fold change of Cadaverine concentration” value was 1.29 (active).
In the case of `N#CC(CCc1ccc(Cl)cc1)(Cn1cncn1)c1ccccc1` (centres undefined), the “fold change of Cadaverine concentration” value was 0.972.
Still for that read-out and setting: to `CN(C)C(=O)Oc1ccc[n+](C)c1` [Pyridostigmine iodide] belongs 1.01.
Take `CC(C)C[C@H](CN)CC(=O)O` [Pregabalin]: the “fold change of Cadaverine concentration” value was 1.02.
As for `Clc1ccc(C(OCCN2CCCCC2)c2ccccc2)cc1` (centres undefined) [Cloperastine hydrochloride], the “fold change of Cadaverine concentration” value is 0.958.
As for `O=[N+]([O-])c1ccc2ccc3cccc4ccc1c2c34` [1-Nitropyrene], the “fold change of Cadaverine concentration” value is 0.96.
On to `COCC(=O)N(c1c(C)cccc1C)C(C)C(=O)OC` (centres undefined), for which the “fold change of Cadaverine concentration” value was 1.01.
On the same count and under the same terms, in the case of `CCCN1C[C@H](CSC)C[C@@H]2c3cccc4[nH]cc(c34)C[C@H]21` [Pergolide mesylate] it was 1.06; in that of `COc1cc(OC)nc(NC(=O)NS(=O)(=O)c2ncccc2C(=O)N(C)C)n1`, 1.01.
For `CNC(C)(C)Cc1ccccc1` [Mephentermine hemisulfate], the “fold change of Cadaverine concentration” value was 0.943.
In the case of `CC1(C)C(C=C(Cl)Cl)C1C(=O)OC(C#N)c1ccc(F)c(Oc2ccccc2)c1` (mixture of isomers), the “fold change of Cadaverine concentration” value is 1.09.
As for `CCC1(CC)C(=O)C=CNC1=O` [Pyrithyldione], the “fold change of Cadaverine concentration” value was 1.
Turning to `COP(=S)(OC)Oc1nc(Cl)c(Cl)cc1Cl`, the “fold change of Cadaverine concentration” value was 0.99.
In the case of `Nc1nc(N)nc(NC2CC2)n1` [Cyromazine], the “fold change of Cadaverine concentration” value was 0.979.
`ClC1C(Cl)C(Cl)C(Cl)C(Cl)C1Cl` (centres undefined): the “fold change of Cadaverine concentration” value was 1.02.
Regarding `CCCN(CCC)C(=O)SCc1ccccc1`, the “fold change of Cadaverine concentration” value is 0.995.
The same measure, in the same setting: to `Cc1ccccc1[N+](=O)[O-]` [2-Nitrotoluene] belongs 1.01; to `c1cc2ccc3cccc4ccc(c1)c2c34` [Pyrene], 0.969.
Turning to `COc1cccc(C2(O)CCCCC2CN(C)C)c1` (centres undefined) [Tramadol hydrochloride], the “fold change of Cadaverine concentration” value is 0.969.
Take `NC(=O)CN1CC(O)CC1=O` (centres undefined) [Oxiracetam]: the “fold change of Cadaverine concentration” value is 0.876.
For `O=C(NC(=O)c1c(F)cccc1F)Nc1ccc(Cl)cc1`, the “fold change of Cadaverine concentration” value was 1.01.
